The values below come from PubChem BioAssay AID720706 (Broad Institute, 2013).

In all, about 350,000 compounds went through this assay and about 5,500 (1.6%) were called active.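 How the source made its calls: active means significant combined selectivity score with lowered wild-type GFP, culture density cut under 30%, mutant RFP and density less affected; inactive means any of these conditions unmet.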 What follows is part of a selection rich in actives, with near analogues and random picks from the rest.

A short description of this assay: reduced GFP signal of wild-type E. coli, primary screen, bacterial rRNA inhibitor project, GFP/RFP fluorescence, OD600, single point (AID 720706). The conditions noted are these: E. coli WT GFP vs humanized-ribosome RFP mutants, 24 h; GFP signal change (wild-type ribosome): stronger effect = lower value, DMSO median 0, no signal -100; OD600 change: measured here: OD600 growth, DMSO median 0, no signal -100; RFP signal change: measured here: RFP humanized mutant strains, DMSO median 0, no signal -100, concentration not given here.
Take `CC(=O)Nc1ccc(OC(=O)COc2ccc(Br)cc2)cc1`: the GFP signal change (wild-type ribosome) was 18.1% (inactive), the OD600 change was found to be 16.8% and the RFP signal change was 1.93%.

As to `Cc1onc(-c2c(Cl)cccc2Cl)c1C(=O)NNC(=O)c1c(-c2c(Cl)cccc2Cl)noc1C`, the GFP signal change (wild-type ribosome) was -35.2% (active), the OD600 change is -26.9% and the RFP signal change came out at 1.07%.

On to `CCC(=O)N1[C@@H](CO)[C@@H](c2ccccc2)C12CN(C(=O)Cc1ccccc1)C2`, for which the GFP signal change (wild-type ribosome) is 2.16% (inactive), the OD600 change was 3.77% and the RFP signal change was determined as -0.755%.

With `CCN(CC)C(=O)C(=O)Nc1cccc(Br)c1`, the GFP signal change (wild-type ribosome) is 2.19% (inactive), the OD600 change was 1.55% and the RFP signal change stood at -1.36%.

On to `COc1ccc2c3c([nH]c2c1)[C@@H](CO)N(C(=O)C1CC1)CC31CCN(Cc2nccs2)CC1`, for which the GFP signal change (wild-type ribosome) was -6.7% (inactive), the OD600 change is -0.445% and the RFP signal change turned out to be -3.97%.

In the case of `CCOc1ccc(NC(=O)CC2C(=O)N(c3ccccc3)C(=O)N2CCOC)cc1` (stereo unspecified), the GFP signal change (wild-type ribosome) was -0.19% (inactive), the OD600 change worked out at 4.93% and the RFP signal change was -3.42%.

In the case of `COc1ccc(SSc2ccc(OC)cc2C(=O)O)c(C(=O)O)c1`, the GFP signal change (wild-type ribosome) was 11.9% (inactive), the OD600 change is 11.8% and the RFP signal change is -2.19%.

On to `C[C@@H]1CN([C@@H](C)CO)S(=O)(=O)c2ccc(-c3ccncc3)cc2O[C@@H]1CN(C)C(=O)C1CCC1`, for which the GFP signal change (wild-type ribosome) was -1.91% (inactive), the OD600 change turned out to be 0.625% and the RFP signal change is -1.44%.

Consider `Cc1ccc(OCCCn2c(=O)oc3ccccc32)cc1`, for which the GFP signal change (wild-type ribosome) was -33.5% (active), the OD600 change was -20.9% and the RFP signal change is -1.83%.

In the case of `Cc1cc(NC(=O)Nc2ccc(Cl)cc2)n(-c2ccccc2)n1`, the GFP signal change (wild-type ribosome) was -29.1% (inactive), the OD600 change came to -32.4% and the RFP signal change turned out to be 2.41%.

In the case of `C[C@H]1CN([C@@H](C)CO)C(=O)CCCn2nncc2CO[C@H]1CN(C)Cc1ccc2c(c1)OCO2`, the GFP signal change (wild-type ribosome) was -1.02% (inactive), the OD600 change was found to be 5.54% and the RFP signal change is 0.27%.

`CNC[C@H]1Oc2ccccc2CC(=O)N(C)C[C@H]1C`: the GFP signal change (wild-type ribosome) was 1.46% (inactive), the OD600 change was 4.75% and the RFP signal change is -1.05%.

Take `COc1ccc(NC(=O)N[C@@H]2CC[C@H](CCn3cc(-c4ccc(OC)cc4)nn3)O[C@@H]2CO)cc1`: the GFP signal change (wild-type ribosome) is -3.5% (inactive), the OD600 change was -6.01% and the RFP signal change turned out to be 3.35%.

Regarding `COc1ccc(NC(=O)CN(C)C(=O)c2cc(C3CC3)nn2-c2ccccc2)cc1`, the GFP signal change (wild-type ribosome) is -22.4% (active), the OD600 change was -10.8% and the RFP signal change stood at 5.24%.

On to `O=C(COC(=O)c1ccc(Br)o1)NC12CC3CC(CC(C3)C1)C2`, for which the GFP signal change (wild-type ribosome) is -10.7% (inactive), the OD600 change stood at -7.12% and the RFP signal change was 2.74%.

On to `CCOc1ccc(C2C3=C(CCCC3=O)N(CC(=O)O)C3=C2C(=O)CCC3)cc1`, for which the GFP signal change (wild-type ribosome) was 17.4% (inactive), the OD600 change was 6.44% and the RFP signal change was found to be -0.227%.

Take `CO[C@@H]1CN(C)C(=O)c2cc(NC(=O)C3CCCC3)ccc2OC[C@@H](C)N(C(=O)Nc2ccc(C(F)(F)F)cc2)C[C@H]1C`: the GFP signal change (wild-type ribosome) was -37.8% (active), the OD600 change was -17.8% and the RFP signal change worked out at -5.86%.

For `CCN(CC)C(=O)c1nc[nH]c1C(=O)N(C)Cc1ccccc1`, the GFP signal change (wild-type ribosome) is 31.5% (inactive), the OD600 change is 17.4% and the RFP signal change is 2.93%.

Turning to `CCCNC(=O)N1CC2(C1)CN(Cc1cccc(F)c1)[C@@H](CO)c1[nH]c3cc(OC)ccc3c12`, the GFP signal change (wild-type ribosome) was 0.104% (inactive), the OD600 change is 3.77% and the RFP signal change came out at 0.338%.

With `COc1ccccc1NC(=S)N1CCN(C(c2ccccc2)c2ccccc2)CC1`, the GFP signal change (wild-type ribosome) was 5.66% (inactive), the OD600 change was 0.74% and the RFP signal change turned out to be -6.29%.

With `O=C(C[C@H]1C[C@H]2c3cc(NC(=O)NC4CCCC4)ccc3O[C@H]2[C@@H](CO)O1)NCc1ccc(-c2ccccc2)cc1`, the GFP signal change (wild-type ribosome) is -1.74% (inactive), the OD600 change was -6.28% and the RFP signal change worked out at 2.06%.

For `CC(CC(=O)N1CCN(S(=O)(=O)c2ccccc2)CC1)n1cncn1` (stereo unspecified), the GFP signal change (wild-type ribosome) was 5.03% (inactive), the OD600 change is 0.845% and the RFP signal change came to -1.68%.

As for `Cn1cc(C2OC(=O)c3ccccc32)c2ccccc21` (stereo unspecified), the GFP signal change (wild-type ribosome) is -10.5% (active), the OD600 change was -18.9% and the RFP signal change came out at -4.84%.

For the molecule `C[C@@H]1CCCCO[C@@H](CN(C)C(=O)c2ccccc2)[C@H](C)CN([C@@H](C)CO)C(=O)c2cc(NS(=O)(=O)c3cn(C)cn3)ccc2O1`, the GFP signal change (wild-type ribosome) is 4.03% (inactive), the OD600 change is 4.12% and the RFP signal change was -1.99%.

`CN(C)C(=S)Nc1ccc(Br)cc1Cl`: the GFP signal change (wild-type ribosome) is -21.3% (active), the OD600 change was -3.38% and the RFP signal change was -5.33%.

As for `Cc1cccc(CS(=O)(=O)c2ncc(Cl)c(C(=O)Nc3ccc(F)cc3)n2)c1`, the GFP signal change (wild-type ribosome) is 6.16% (inactive), the OD600 change is 2.7% and the RFP signal change was -4.49%.

With `C[C@@H]1CN([C@H](C)CO)C(=O)c2cccc(NS(=O)(=O)c3ccc(F)cc3)c2O[C@@H]1CN(C)S(=O)(=O)c1ccc(Cl)cc1`, the GFP signal change (wild-type ribosome) is -1.76% (inactive), the OD600 change is -16.2% and the RFP signal change stood at -1.81%.

Take `O=C(OCC(=O)c1c[nH]c2ccccc12)c1cccc(O)c1`: the GFP signal change (wild-type ribosome) was -42.8% (inactive), the OD600 change amounted to -45.1% and the RFP signal change was -14.1%.

As for `COc1cc(C(=O)NCc2cc3cc(Cl)ccc3n2C)cc(OC)c1OC`, the GFP signal change (wild-type ribosome) is 4.54% (inactive), the OD600 change amounted to 12% and the RFP signal change was 5.4%.

On to `C[C@H](CO)N1C[C@H](C)[C@H](CN(C)C)Oc2ccc(NC(=O)c3ccncc3)cc2CC1=O`, for which the GFP signal change (wild-type ribosome) was 2.76% (inactive), the OD600 change is 14.2% and the RFP signal change was 0.42%.

As to `Cc1ccc(-c2ccc([C@H]3[C@H](CO)N4C(=O)CN(S(=O)(=O)c5cccc(F)c5)C[C@@H]34)cc2)cc1`, the GFP signal change (wild-type ribosome) is -2.35% (inactive), the OD600 change was -0.94% and the RFP signal change was 0.984%.

Take `CN(C)C(=O)c1cccc(-c2ccc([C@H]3[C@H](CO)N4C(=O)CN(C(=O)Cc5ccccc5)C[C@@H]34)cc2)c1`: the GFP signal change (wild-type ribosome) was 6.84% (inactive), the OD600 change was 11.5% and the RFP signal change was found to be 5.77%.
